# Assay outcomes deposited in PubChem BioAssay by National Center for Advancing Translational Sciences (NCATS).
# 12-LOX inh – ALOX12 (human) lipoxygenase inhibition | purified 12hLO, xylenol orange hydroperoxide absorbance | Potency, µM (titrated, usually from 108 µM), for inactives: at the top dose activity change, negative = inhibition, usual class: inhibitors | 1.1% of 580,000 active | AID 1671190; also: % is scaled to controls: 0 for no effect and ±100 for the full control effect
#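 Purified human 12hLO (150 nM final) in 25 mM Hepes, 0.01% Triton X-100, pH 7.0 was preincubated 15 min at room temperature with compound. Then 40 uM arachidonic acid was added, 30 min. Hydroperoxide was read by Fe-XO absorbance ratio 573/405 nm.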
# GRP78 ERSR act – ER stress response induction in glioma; U87-MG GRP78 promoter luciferase reporter, 16 h; Potency, µM, for the others: at the top dose activation, actives largely listed as activators; 0.02% of 420,000 active; also: series mostly up to about 76 µM; % of control where 0% means no effect; nearly all actives have a fitted effect of over 35% in size
#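 ERSR induction read as luciferase luminescence (Bright-Glo, 10 min at room temperature) in stably transfected human U87-MG glioma cells exposed to compounds for 16 h, using GRP78 as sensor.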
# TrxR1 substrate – substrates of rat thioredoxin reductase 1. O89049. purified TrxR1 substrate turnover, NADPH consumption readout. Potency, µM (top dose mostly 114 µM), for the others: at the top dose activity change, negative = substrate turnover. 0.01% of 390,000 active. AID 588456; also: % is scaled to controls: 0 for no effect and ±100 for the full control effect; nearly all actives have a fitted effect of over 50% in size
#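 Rat TrxR1, dispensed at 90 nM, was prereduced with 400 uM NADPH (final) for 5 min at ~22 deg C, then incubated with compound 15 min before 400 uM selenite. A first-read NADPH fluorescence drop versus no-compound background flagged substrates.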
# Apoferritin bind – binds horse apoferritin like a general anesthetic. P02791. apoferritin/1-aminoanthracene competitive binding, fluorescence. Potency, µM (series often up to 77.5 µM), without a hit: top-dose activity change, negative = displacement, usual class: inhibitors. 0.074% of 350,000 active; also: % is scaled to controls: 0 for no effect and ±100 for the full control effect; nearly all actives have a fitted effect of over 20% in size
# Target sequence (P02791 2-175 limits assumed): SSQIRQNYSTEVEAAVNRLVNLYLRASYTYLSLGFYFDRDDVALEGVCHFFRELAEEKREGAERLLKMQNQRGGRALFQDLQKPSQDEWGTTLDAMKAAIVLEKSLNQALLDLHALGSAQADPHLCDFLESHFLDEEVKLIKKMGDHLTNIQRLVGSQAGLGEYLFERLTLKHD
#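 10 uM apoferritin + 50% sat. 1-AMA, PBS; cpd 10 min RT; Ex380/Em535 endpoint; normalized to free probe vs complex; 4-param Hill fit; propofol titration as pos. ctrl.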
# TrxR1 inh – rat TrxR1 inhibition | O89049 | recombinant rTrxR1, NADPH fluorescence consumption, selenite substrate | Potency, µM (top dose mostly 114 µM), without a hit: top-dose activity change, negative = inhibition, hits mostly inhibitors | 1% of 390,000 active | AID 588453; also: % is scaled to controls: 0 for no effect and ±100 for the full control effect; nearly all actives have a fitted effect of over 65% in size
#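 Rat TrxR1 (90 nM in the dispensed reagent) was pre-reduced with 400 uM NADPH for 5 min at room temperature, then incubated with compound for 15 min. After 400 uM selenite was added, NADPH fluorescence (Ex 340/Em 450 nm) was followed for 8 min.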
# IDH1 R132H inh – blocks human mutant IDH1 R132H enzyme | AID 602179 | Potency, µM (titrated, usually from 76.6 µM), inactives show at the top dose activity change, negative = inhibition, usual class: inhibitors | O75874 | IDH1-R132H enzyme, NADPH consumption, diaphorase/resazurin fluorescence | 0.093% of 390,000 active; also: % is scaled to controls: 0 for no effect and ±100 for the full control effect; nearly all actives have a fitted effect of over 65% in size
# Target sequence (O75874 whole entry R132H, stated change not applied): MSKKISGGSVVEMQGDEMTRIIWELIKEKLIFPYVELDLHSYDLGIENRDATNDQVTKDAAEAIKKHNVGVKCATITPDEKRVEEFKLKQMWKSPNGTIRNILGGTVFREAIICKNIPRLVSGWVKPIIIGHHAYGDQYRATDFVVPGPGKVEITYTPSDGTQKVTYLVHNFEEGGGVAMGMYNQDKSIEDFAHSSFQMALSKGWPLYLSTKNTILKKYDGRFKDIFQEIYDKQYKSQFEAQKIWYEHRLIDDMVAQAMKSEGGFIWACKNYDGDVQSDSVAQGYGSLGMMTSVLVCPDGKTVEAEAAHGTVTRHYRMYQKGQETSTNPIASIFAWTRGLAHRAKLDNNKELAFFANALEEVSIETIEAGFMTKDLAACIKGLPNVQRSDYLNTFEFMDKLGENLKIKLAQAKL
#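 IDH1-R132H (0.5 ug/mL) preincubated 30 min with compound, then NADPH (0.016 mM) and alpha-KG (2 mM) added; 80 min at RT, pH 7.5. Remaining NADPH coupled via diaphorase/resazurin to fluorescence (540/590 nm); concentration-response curves normalized to no-enzyme control.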
# The depositor's hits bear a star; ? = inconclusive; · = no result given; [ ] = remark or other dose. Hits are enriched below; roughly 1.7% of the tested compounds scored in any of these assays. Calls follow the shape of the dose curve; as a rule, active = well fitted curve in the direction sought with a large enough effect; inconclusive = small, poorly fitted or top-dose-only effect, or another doubt; inactive = no such curve, though single readings can be large; an effect the other way counts as inactive or inconclusive. Potency is read from the fitted curve at half-maximal effect.
SMILES,12-LOX inh,GRP78 ERSR act,TrxR1 substrate,Apoferritin bind,TrxR1 inh,IDH1 R132H inh
NS(=O)(=O)c1ccc2c(c1)C1C=CCC1C(C1CC=CCC1)N2 (centres undefined),?,-5%,1%,?,40µM*,-13%
CS(=O)(=O)N1CCN(c2ccccc2NC(=S)NC(=O)c2cccs2)CC1,35µM*,-2%,1%[57.1 µM],?,18%[57.1 µM],3%
N=C1SCC(=O)N1c1ccccc1Cl,3%,-2%,-8%,-5%,-1%,-13%
CCc1ccc(Nc2n[n+](-c3ccccc3)c(-c3cc(OC)c(OC)cc3Br)s2)cc1,40µM*,0%,-6%,-6%,15%,-8%
Cc1ccc2c(=O)cc(CSc3ccccc3)[nH]c2c1C,-27%,-2%,0%[57.1 µM],2%,13%[57.1 µM],6%
CC(c1ccccc1)C1C(C#N)=C(N)OC2=C1C(=O)CC(C)(C)C2 (centres undefined),-5%,-2%,4%,?,3%,6%
Cc1ccc(C(=O)OCC(=O)c2cc(C)ccc2C)cc1,-51%,·,·,·,·,·
COc1cc(F)cc(-c2ccc(COc3ccc4c(cnn4CCC(=O)O)c3)cc2)c1,28µM*,·,·,·,·,·
CC(CC(=O)Nc1ncc([N+](=O)[O-])s1)c1ccccc1 (centres undefined),?,5%,-5%[57.1 µM],35µM*,-5%[57.1 µM],10%
CCOC(=O)C1=C[C@@H](C)N(S(=O)(=O)c2ccc(C)cc2)[C@H]1c1ccccc1,?,-2%,·,·,·,·
COc1ccccc1Nc1nc(N)nc(CN2CCOCC2)n1,?,-2%,9%,-4%,13%,-3%
CCCCC1CCC(C(=O)OC(C)C(=O)Nc2ccc(NC(C)=O)cc2)CC1 (centres undefined),40µM*,-5%,0%,-19%,10%,-1%
O=C(Cc1cccs1)OCC(=O)c1ccccc1,40µM*,·,·,·,·,·
CC(=O)c1ccc2c(c1)C1C=CCC1C(c1ccncc1)N2 (centres undefined),?,5%,-9%,-15%,?,-8%
Cc1ccc(C2=CC(c3ccccc3)n3ncnc3N2)cc1 (centres undefined),3%,-1%,57%,·,-12%,-3%
CC1=C(C(=O)Nc2ccccc2)C(c2cccnc2)n2nc(SCc3ccccc3Cl)nc2N1 (centres undefined),0%,-2%,-1%[2.29 µM],-8%,9%,-8%
CC(=O)c1c(C)[nH]c(C(=O)/C(C#N)=C\c2ccc(F)cc2)c1C,35µM*,·,·,·,·,·
Cc1cc(C)c(NC(=S)NCCCSC2CCCCC2)c(C)c1,25µM*,-7%,-1%,0%,8%[57.1 µM],-2%
COC(=O)Cc1ccc(NC(=S)Nc2ccccn2)cc1,40µM*,8%,-9%,-12%,?,6%
Cc1cc(C)c2cc(C#N)c(SCC(=O)NCc3ccco3)nc2c1,28%,-11%,1%,7%,56µM*,-1%
CN(Cc1ccccc1)C(=O)c1ccccc1NC(=O)c1ccco1,0%,-4%,0%,6%,2%,3%
COc1ccc(C(=O)NC(Oc2ccccc2)C(Cl)(Cl)Cl)cc1 (centres undefined),0%,-2%,-2%,-24%,11µM*,11%
COc1ccc(C(=O)N/C(=C\c2ccco2)C(=O)OCc2ccco2)cc1,?,-4%,-22%[57.1 µM],5%,-80%,1%
Oc1ccc(/C=N/n2c(-c3ccccc3)n[nH]c2=S)cc1Br,32µM*,6%,-10%,-7%,-29%,12%
Fc1ccc(OCc2nc3ccccc3n2C(F)F)c(F)c1,33%,·,·,·,·,·
SMILES,12-LOX inh,GRP78 ERSR act,TrxR1 substrate,Apoferritin bind,TrxR1 inh,IDH1 R132H inh
COc1c(C)cnc(Cn2ccn3nc(-c4ccc(F)cc4)c(CO)c3c2=O)c1C,-16%,·,·,·,·,·
Fc1ccc(CCNC(=S)Nc2ccc(Oc3ccccc3)cc2)cc1,22µM*,·,·,·,·,·
COC(=O)c1ccc(/C=C/C(=O)OCC(=O)Nc2ncc(Cl)cc2Cl)cc1,390%,-6%,-2%,·,-2%,6%
CCc1ccc(Nc2n[n+](-c3ccccc3)c(-c3c(Cl)cccc3Cl)s2)cc1,?,-11%,-9%,?,-3%,?
N#Cc1cccc(NC(=S)Nc2ccccc2)c1,-29%,2%,-4%,-7%,45µM*,1%
CN(Cc1cnc2ccccc2n1)C(=O)c1cccc(CCC(C)(C)O)c1,-7%,·,·,·,·,·
Cc1noc(/C=C/c2ccco2)c1S(=O)(=O)N1CCC(C(=O)N2CCc3ccccc3C2)CC1,·,-1%,-8%,?,50µM*,-3%
Cc1ccc(NC2=C(NC(=O)c3ccccc3)C(=O)c3ccccc3C2=O)cc1Cl,?,3%,?,?,1.6µM*,18%
CN(C)CC(=O)N1CCC2(C1)CN(C)c1ccc(C(=O)NCc3ccccc3)cc12 (centres undefined),34%[176 µM],·,·,·,·,·
NC(=O)Cc1nc(-c2ccc(F)cc2)cs1,-6%,-1%,1%,1%,31%,13%
Cc1cccc(C)c1NC(=S)NC(C)CCc1ccccc1 (centres undefined),40µM*,-3%,7%[57.1 µM],1%,3%[57.1 µM],2%
O=C(c1ccc(Cl)cc1)c1oc2ccccc2c1CS(=O)c1ccc(Cl)cc1 (centres undefined),4.5µM*,-3%,5%,-6%,24%,1%
CC(C)OC(=O)C(CC(=O)O)N1CCOCC1 (centres undefined),5.6µM*,-7%,-2%,-5%,-3%,13%
CC(=O)C1=C(C)N(Cc2ccc(F)cc2)C(=S)NC1c1ccc(Br)cc1 (centres undefined),35µM*,·,·,·,·,·
CC1=C(C(=O)N2CCCCCC2)CC(CC(=O)NCCN2CCOCC2)C(=O)N1Cc1ccc(C(C)(C)C)cc1 (centres undefined),8%,·,·,·,·,·
Cn1c(=O)c2c(nc(Cl)n2Cc2ccc(-c3ccccc3)cc2)n(C)c1=O,12%,·,·,·,·,·
O=c1c2cc(F)ccc2sn1-c1ccccc1Cl,0.45µM*,-1%,·,·,·,0%
CC(C)c1ccc(NC(=O)C(c2ccc3c(c2)OCO3)N2CCCCC2)cc1 (centres undefined),-17%,-2%,-10%,6%,-14%,13%
CCC(=O)N1CCC(Oc2ccc(C(N)=O)cn2)C1 (centres undefined),9%,·,·,·,·,·
